Hit rate of the full screen: of about 2,300 compounds, about 350 (15%) were called active. The rule behind the calls is not given here. The list is a sample of the results. Results with a measured potency or affinity are listed apart.
assay: HepG2 cell cytotoxicity, dose response, cytotoxicity control for non-replicating M. tuberculosis project (AID 489018); settings: series mostly up to 20 µM;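 note: HepG2 human liver cells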

Compound	outcome
c1ccc(Nc2nc(Nc3ccccc3)nc(N3CCNCC3)n2)cc1	inactive
COc1ccc(CCOC(=O)c2ccc(N)c([N+](=O)[O-])c2)cc1	inactive
Cc1ccccc1NC(=O)c1nc[nH]c1C(=O)NCc1ccccc1	inactive
O=C(COC(=O)CCc1c[nH]c2ccccc12)Nc1cc([N+](=O)[O-])ccc1Cl	inactive
C[C@H](NC(=O)c1[nH]cnc1C(=O)Nc1ccccc1)C(=O)OC(C)(C)C	inactive
O=c1c2c(nc3c(-c4ccccc4)c[nH]n13)CCCC2	inactive
Cc1ccc(-c2noc(CCCC(=O)Nc3cccnc3)n2)cc1	inactive
CCCCNC(=O)COC(=O)c1cc(F)c(F)cc1Cl	inactive
O=C(CCNc1ccc(F)cc1)c1ccco1	inactive
O=C(/C=C/Nc1ccccc1O)c1ccco1	inactive
COc1ccc(C(=O)COC(=O)c2ccccc2O)c(OC)c1	inactive
CCCS(=O)(=O)c1nnnn1-c1cccc(OC)c1	inactive
CCOC(=O)Cn1cc(C#N)c2cccc(CC)c21	inactive
CCn1c(NC(=O)c2ccccc2)nc2ccccc21	inactive
CCOC(=O)C(C)Oc1ccc(OCc2ccccc2)cc1 (stereo unspecified)	inactive
CCOC(=O)COc1ccc2c(c1)c(C(C)=O)c(C)n2Cc1ccccc1	inactive
CC(C)(C)NC(=O)c1ccc(NC(=O)c2ccccc2-c2ccccc2C(=O)O)cc1	inactive
CSc1ccc(N=Nc2c(C)[nH]n(C)c2=O)cc1	inactive
Nc1nc2ccccc2n1CCOc1ccccc1Cl	inactive
C/C(=N\NC(=O)c1ccc([N+](=O)[O-])c(C)c1)c1ccccc1Cl	inactive
C/C(=N\NC(=O)c1ccccc1)c1nc2ccccc2n1C	inactive
Cc1ccc(N2NC(=O)/C(=C/C=C/c3ccco3)C2=O)cc1C	inactive
c1ccc(CSc2ccc(-c3ccccn3)nn2)cc1	inactive
COC(=O)/C(=C1/Oc2cc(C)oc(=O)c2S1)C(F)(F)F	inactive
O=C(Nc1nc2c(Cl)cccc2s1)c1ccc([N+](=O)[O-])o1	inactive

Compound	outcome
O=C(Nc1cccc(S(=O)(=O)N2CCCCC2)c1)c1ccc([N+](=O)[O-])o1	inactive
O=C(Nc1ccc(Cc2ccncc2)cc1)c1ccc([N+](=O)[O-])o1	inactive
O=C(Nc1ccccc1N1CCN(C(=O)c2ccc(Cl)cc2)CC1)c1ccc([N+](=O)[O-])o1	inactive
O=C(Nc1ccc(S(=O)(=O)N2CCOCC2)cc1)c1ccc([N+](=O)[O-])o1	inactive
O=C(Nc1cccc(Cl)c1N1CCCC1)c1ccc([N+](=O)[O-])o1	inactive
Cc1ccc(C)c(-c2nnc(NC(=O)c3ccc([N+](=O)[O-])o3)o2)c1	inactive
Cc1ccc(-n2nnnc2CNC(=O)c2ccc([N+](=O)[O-])o2)cc1C	inactive
CCNC(=O)COC(=O)c1ccc(-c2nc3ccccc3s2)s1	inactive
O=C(CCN1CCN(C/C=C/c2ccccc2)CC1)Nc1ccc(Cl)cc1	inactive
O=C(COc1ccc(F)cc1)N/N=C/c1cccc2cccnc12	inactive
CCCn1nnnc1NC(=O)c1ccc2ccccc2c1	inactive
COCCn1c(C)cc(C(=O)COC(=O)c2ccc([N+](=O)[O-])o2)c1C	inactive
CC(=O)Oc1c(-c2ccc(Br)o2)oc2ccccc2c1=O	inactive
C=CCn1c(O)c(C2=c3ccccc3=NC2=O)c2ccccc21	inactive
O=C1c2cc([N+](=O)[O-])cc3cc([N+](=O)[O-])cc(c23)C(=O)N1c1ccccn1	inactive
CCCCNC(=O)COC(=O)c1cc(Br)ccc1Cl	inactive
Cc1ccc(CNC(=O)c2ccc([N+](=O)[O-])o2)cc1	inactive
O=C(Nc1ccccn1)c1ccc([N+](=O)[O-])o1	inactive
O=C(Nc1ncccn1)c1ccc([N+](=O)[O-])o1	inactive
O=C(Nc1cccnc1)c1ccc(-c2ccc(Cl)cc2)o1	inactive
O=C(Nc1nccs1)c1ccc(-c2ccc(Cl)cc2)o1	inactive
O=C(Nc1nc(-c2ccccn2)cs1)c1ccc([N+](=O)[O-])o1	inactive
CCOC(=O)c1cc(-c2csc(COc3ccc(Cl)cc3)n2)on1	inactive
Cc1cccc(NC(=O)COC(=O)CCc2c[nH]c3ccccc23)c1C	inactive
CC(OC(=O)c1ccc2c(=O)n3c(nc2c1)CCCCC3)C(=O)Nc1ccc(Cl)cn1 (stereo unspecified)	inactive

Compound	outcome
C=CCn1c(NC(=O)c2ccccc2)nc2ccccc21	inactive
C/C(=N/NC(=O)c1ccncc1)C1=C(O)CC(C)(C)CC1=O	inactive
C=Cc1cccc(NC(=O)COc2ccccc2)c1	inactive
Cc1ccc(NCCC(=O)c2cccs2)cc1Cl	inactive
CCOC(=O)COc1ccc2c(c1)c(C(=O)OCC)c(C)n2CC	inactive
NC(N)=Nc1nc(-c2ccccc2)c2ccccc2n1	inactive
Cc1cc(C)c2nc(/N=C(\N)NC(=O)Nc3ccccc3)nc(C)c2c1	inactive
CCC(CC)c1nnc(NC(=O)c2ccc3ccccc3n2)s1	inactive
Cc1ccc(NC(=O)CO/N=C/c2ccccc2C)c(C)c1	inactive
CC(=O)CCC1CC(c2ccc(Cl)cc2)=NO1 (stereo unspecified)	inactive
CCCCCCNC(=O)c1ccc(Br)o1	inactive
COc1cccc2cc(C(=O)NCc3ccc(F)cc3)c(=N)oc12	inactive
O=[N+]([O-])c1cncc([N+](=O)[O-])c1Nc1ccccc1Cl	inactive
Cc1cc(Br)ccc1OCC(=O)NNC(=O)c1cnccn1	inactive
Cc1ccc(C(=O)C=CNNC(=O)c2ccccc2)cc1	inactive
CNC(=O)c1[nH]cnc1C(=O)Nc1ccc(Cl)cc1	inactive
Cc1nc(C(=O)Nc2ccccc2)sc1C(=O)Nc1ccccc1	inactive
O=C(CN1CCOCC1)N/N=C/c1ccc(-c2ccc(Br)cc2)o1	inactive
CCOCC(=O)Nc1ccc(C)c(Cl)c1	inactive
CCC(C)(C)NC(=O)c1ccc(Br)o1	inactive
O=C(Nc1ccccc1)c1ccc(Br)o1	inactive
O=C(O)CCCCCN1C(=O)/C(=C\c2ccncc2)SC1=S	inactive
CCn1c(-c2ccco2)nc2ccccc21	inactive
COc1cccc(COC(=O)c2sc3nc4n(c(=O)c3c2C)CCC4)c1OC	inactive
Cc1cccc(NC(=O)c2ccc([N+](=O)[O-])s2)n1	inactive

Compound	outcome
COc1ccc(NC(=O)c2cnc(SC)nc2)cc1	inactive
Cc1ccccc1-n1sc2cc(F)ccc2c1=O	inactive
CN(CCCCOc1ccc(F)cc1)Cc1ccccc1	inactive
O=C(Nc1ccn(Cc2ccccc2)n1)c1ccc(F)cc1	inactive
O=C(CCN1C(=O)S/C(=C\c2ccc(F)cc2)C1=O)Nc1ccc(C(=O)O)c(O)c1	inactive
FC(F)(Cl)c1nnc2ccc(Cl)nn12	inactive
Cn1c(SCc2c(F)cccc2Cl)nc2c(c1=O)SCC2	inactive
O=C(Oc1ccccc1)c1cc2ccccc2o1	inactive
COC(=O)c1ccc2c(c1O)C(=O)c1ccccc1C2=O	inactive
COc1ccc(-c2[nH]ncc2CN2CCCCCCC2)c(OC)c1	inactive
Cc1noc2ncnc(Sc3ccccc3Cl)c12	inactive
Cc1ccc(/C=N/NC(=O)c2ccncc2)s1	inactive
O=C(N/N=C/c1ccc(Br)s1)c1ccncc1	inactive
O=C(Nc1nccs1)c1ccc2ccccc2c1	inactive
CC(C)(C)c1ccc(-c2nc(C#N)c(NCCCn3ccnc3)o2)cc1	inactive
O=[N+]([O-])c1ccc(Nc2ccccc2)c2nonc12	inactive
O=[N+]([O-])c1ccc(Nc2ccccc2O)c2nonc12	inactive
C#CCSc1nnc(-c2ccc(C)cc2)o1	inactive
c1ccc(CNCCC(Cc2ccccc2)c2ccco2)cc1 (stereo unspecified)	inactive
O=C(Nc1ccc(Cl)cc1Cl)c1cccc(N2C(=O)C=CC2=O)c1	inactive
c1ccc2[nH]c(NC3=NCCC3)nc2c1	inactive
Cc1cccc(OCCCCc2c(C)n[nH]c2C)c1	inactive
O=C(NC(=S)N1CCN(Cc2ccc3c(c2)OCO3)CC1)c1ccc(Cl)cc1	inactive
C/C(=N\Nc1ccc(Cl)cc1)c1ccccn1	inactive
COc1ccc(C(=O)Nc2ccccc2C(=O)N/N=C/c2ccco2)cc1	inactive

Compound	outcome
COc1cc(/C=N/NC(=O)c2ccccn2)ccc1OC(=O)c1cccs1	inactive
O=C(N/N=C/c1ccccn1)c1ccccc1	inactive
C/C(=N\Nc1cccc2cccnc12)c1ccccn1	inactive
O=C(COc1ccc(Cl)cc1)NNC(=O)c1ccccn1	inactive
C/C(=N\NC(=O)CCCNc1ccc(C)cc1)c1ccccn1	inactive
COc1ccccc1/C=C/C=N/NC(=O)c1ccncc1	inactive
COc1ccc(N2C(=O)C(F)(F)C2c2cccc(F)c2)cc1 (stereo unspecified)	inactive
Cc1ccc(-c2nnc(NC(=O)c3ccco3)o2)c(C)c1	inactive
Cc1ccc(S(=O)(=O)/N=C(\CCl)N2CCOCC2)cc1	inactive
O=C(N/N=C/c1cccc2cccnc12)[C@H]1C[C@@H]1c1ccccc1	inactive
O=C(CCc1c[nH]c2ccccc12)Nc1ncccc1O	inactive
CC(C)c1ccc(/C=N/NC(=O)c2ccccn2)cc1	inactive
O=C(Nc1ccc(Br)cc1)c1cc([N+](=O)[O-])cc([N+](=O)[O-])c1	inactive
Nc1ccccc1C#CC(=O)c1ccccc1	inactive
COc1ccc(OCCOC(=O)CCS(=O)(=O)c2ccc(C)cc2)cc1	inactive
CCOC(=O)c1ccsc1NC(=O)CCS(=O)(=O)c1ccccc1	inactive
COC(=O)COc1ccc(-c2ccccc2)cc1C=O	inactive
COc1ccc(-c2cc(C(F)(F)F)nc(S(C)(=O)=O)n2)cc1	inactive
COc1ccc(C(=O)Cn2c(C)nc([N+](=O)[O-])c2Br)cc1	inactive
O=C(COc1ccccc1)NC1CCCCC1	inactive
Cc1ccc2nc(/N=C(\N)NC(=O)NC3CCCCC3)nc(C)c2c1	inactive

Reference: PubChem BioAssay AID489018 (Southern Research Specialized Biocontainment Screening …, 2010)
